D2 ag-1 – D2 dopamine receptor (human) agonism; HEK293 T-REx D2 cells, calcium flux agonist mode; AID 485358; 0.53% of 340,000 active; activation, % at 2 µM; P14416;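 active = activation over 3 SD above normal in the single-dose calcium agonist read, cut at about 30% in these data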; note: 0% is about no effect
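HEK293 Trex D2 cells, tetracycline-induced, o/n 30 C 5% CO2; no-wash Ca dye, RT 30–90 min; 10-cycle baseline, 23 nl cpd added, kinetic Ca read 180 s; agonist hits = positive Ca response.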
D2 PAM-1 – positive allosteric modulators of human D2 dopamine receptor; DiscoveRx D2 beta-arrestin cells, luminescence, 90 min; 100% = 57 uM dopamine signal; AID 624464; potentiation, % (no concentration beside the values); P14416; 0.23% of 360,000 active; in the data active = potentiation above about 50%; inconclusive = mostly about 30% to 49%
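PathHunter D2 cells, attached overnight at 37 deg C, received compound in DMSO plus dopamine at EC20 (50 nM final) for 90 min at 37 deg C. Beta-arrestin recruitment was read as luminescence after 1 h with detection reagent at ambient temperature.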
D2 antag – antagonizes the human D2 dopamine receptor | inhibition, % at 10 µM | 2% of 340,000 active | AID 485344 | P14416 | HEK293 TREx D2 cells, calcium flux, dopamine EC80; in the data active = inhibition above about 30%; inactive = below that, where a call was filed; note: 0% is about no effect
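Inhibition of EC80 dopamine-driven calcium flux, recorded kinetically, defines activity here; cells are a tetracycline-induced HEK293 T-REx line expressing force-coupled D2.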
D2 ag-2 – activates the human D2 dopamine receptor. DiscoveRx PathHunter D2 beta-arrestin, luminescence, 90 min; 100% = 57 uM dopamine signal. 0.084% of 360,000 active. activation, % (no concentration beside the values); in the data active = activation above about 40%; inconclusive = between about 15% and that limit
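Agonist mode: compounds alone added to overnight-plated D2 PathHunter cells for 90 min at 37 C, with 57 uM final dopamine (EC100) defining full response. Beta-arrestin recruitment detected by chemiluminescent reagent, read after 1 h at ambient temperature.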
D2 PAM-2 – positive allosteric modulators of human D2 dopamine receptor | 0.34% of 340,000 active | HEK293 T-REx D2, calcium flux, EC20 dopamine potentiation | P14416 | potentiation, % at 10 µM;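 active = potentiation over 3 SD above the plate norm, cut at about 30% in these data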; note: 0% is about no effect
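Potentiation of an EC20 dopamine calcium response measured kinetically over 180 s, after a preceding 180 s compound-only read flagging agonists. Cells: inducible Hek293 Trex D2 line, 4000/well, cultured overnight at 30 C before dye loading.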
D3 ag – activates human D3 dopamine receptor beta-arrestin recruitment | shares compounds with D2 ag-1 | DiscoveRx D3 beta-arrestin cells, luminescence, 90 min | Potency, µM (series often up to 76.9 µM), inactives show at the top dose activation, usual class: activators | 4% of 2,300 active | AID 720506;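 note: potency is the fitted concentration of half-maximal effect; 100% = dopamine control response; nearly all actives have a fitted effect of over 70% in size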
Target sequence (P35462 whole entry, looked up): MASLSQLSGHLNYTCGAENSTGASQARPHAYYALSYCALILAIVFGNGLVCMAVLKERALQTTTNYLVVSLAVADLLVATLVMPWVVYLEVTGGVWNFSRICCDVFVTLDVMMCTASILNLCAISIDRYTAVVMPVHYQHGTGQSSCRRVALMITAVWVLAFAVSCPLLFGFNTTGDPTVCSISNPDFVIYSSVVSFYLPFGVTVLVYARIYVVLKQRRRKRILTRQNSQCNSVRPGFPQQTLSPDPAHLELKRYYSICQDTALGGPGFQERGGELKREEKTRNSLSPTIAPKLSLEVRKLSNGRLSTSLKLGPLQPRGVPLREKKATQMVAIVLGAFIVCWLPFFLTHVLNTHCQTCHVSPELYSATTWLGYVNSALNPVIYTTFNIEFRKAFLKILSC
D2 ag-3 – counter-screen for D3 agonists: human D2 dopamine receptor agonism | shares compounds with D2 ag-1 | DiscoveRx PathHunter D2 beta-arrestin, luminescence, 90 min; response scale: percent relative to full dopamine signal | Potency, µM (highest dose often 76.9 µM), for the others: at the highest dose activation, actives largely listed as activators | 5.9% of 2,300 active | AID 720507; note: potency is the fitted concentration of half-maximal effect; % of control where 0% means no effect; nearly all actives have a fitted effect of over 70% in size
Numbers without * were called inactive; ? = inconclusive; . = no result shown. This is a sample that favours compounds with a hit; in the whole collection about 2.4% have one here. Unless noted, calls come from the whole dose curve; as a rule, active = well fitted activation curve with a large enough effect; inconclusive = small, poorly fitted or top-dose-only effect; inactive = flat fitted curve, though single readings scatter.

SMILES	D2 ag-1	D2 PAM-1	D2 antag	D2 ag-2	D2 PAM-2	D3 ag	D2 ag-3
CCN1C=C(Cc2cccs2)C2=C(C1)C(c1cccs1)C(C#N)=C(N)O2 (stereo unspecified)	44*	-18	81*	-1	-31	-4%	0%
O=S(=O)(NCc1ccc(F)cc1)c1cc(Br)ccc1Br	-1	-3	4	-1	-15	-1%	-5%
COc1ccc([C@H]2CC(=O)C=C(c3cccc4c3Oc3ccccc3S4)C2)cc1OC	1	3	6	-1	4	3%	4%
O=C(CN1CCN(c2ncccn2)CC1)Nc1ccccc1-n1cccc1	38*	-12	-21	5	-12	1%	16%
COc1ccc(C(=O)N=C2SC3CS(=O)(=O)CC3N2Cc2ccccc2)cc1OC (stereo unspecified)	0	-5	15	-2	25	?	12%
COc1ccc(N2C(S)=C(C#N)C(=O)NC2c2ccco2)cc1 (stereo unspecified)	50*	-6	9	3	-20	1%	-3%
CCC(=O)N1c2ccc(S(=O)(=O)N3CCN(CC)CC3)cc2CC1C (stereo unspecified)	48*	-9	39*	7	-16	-7%	28%
CC(CCc1ccccc1)NC(=O)CN1CCc2ccccc2C1 (stereo unspecified)	71*	4	68*	15	-17	-4%	?
CC(=NCCc1c(C)[nH]c2ccc(C)cc12)C1=C(O)CC(c2ccccc2)CC1=O (stereo unspecified)	5	-15	4	-12	-10	.	.
COc1ccc(Cl)cc1NC(=O)c1c(NCc2cccs2)sc2c1CCCC2	.	.	.	.	10	.	.
O=S(=O)(NCC(c1cccnc1)N1CCN(Cc2ccccc2)CC1)c1ccccc1 (stereo unspecified)	61*	-11	30	-6	-16	-2%	6%
CCN(CC)CCSc1nnc2c3cc(F)ccc3n(Cc3ccccc3)c2n1	-2	-18	-27	0	-18	.	.
O=C(Nc1ccc(NC(=O)C2CC2)nc1)c1cccc(F)c1	0	-20	-13	-4	-6	.	.
CC(=O)N1c2ccc(S(=O)(=O)N3CCC(C(=O)Nc4ncccc4C)CC3)cc2CC1C (stereo unspecified)	27	-5	5	1	-8	-8%	-5%
COc1ccc(CNC(=O)c2cc(C3CC3)nc3c2cnn3C(C)C)cc1OC	0	-3	1	0	-10	.	.
COc1cc(NS(=O)(=O)c2ccc(NC(=O)c3cccc(F)c3)cc2)nc(OC)n1	-2	.	.	.	2	.	.
CCOc1cccc(CC(=O)NCc2ccc3c(c2)CCN3C(=O)c2cccc(C)c2)c1OCC	0	.	.	.	3	.	.
CCC(=O)N1CCc2cc(S(=O)(=O)CCC(=O)Nc3nc(C)cs3)ccc21	64*	-8	10	11	-20	11%	11%
Cc1cc(/C=C(\C#N)C(N)=O)c(C)n1-c1ccc(N2CCOCC2)c([N+](=O)[O-])c1	55*	16	4	4	5	21%	8%
Cc1ccc(C(=O)NCC(=O)NCC(=O)OCC(=O)c2ccc(F)cc2)cc1	49*	-5	6	0	-20	-6%	-5%
O=C(O)CC1Sc2ccccc2NC1=O (stereo unspecified)	51*	-19	6	-6	-28	-7%	-2%
CCCSc1nnc2c(n1)OC(c1sccc1C)Nc1ccccc1-2 (stereo unspecified)	-2	.	.	.	10	.	.
COc1ccccc1N1CCN(Cc2ccsc2)CC1	56*	-8	104*	3	-31	-7%	2%
COc1cc([C@H]2[C@@H]3CCCC[C@]3(O)CCN2CC(=O)Nc2ccc(C)cc2C)ccc1O	29	2	-4	0	-5	8%	-3%
CN(CCOC(=O)c1cccc(Br)c1)C(C)(C)C	71*	-12	31*	-4	-18	-1%	-5%
SMILES	D2 ag-1	D2 PAM-1	D2 antag	D2 ag-2	D2 PAM-2	D3 ag	D2 ag-3
CN(C)CCNC(=O)C12CC3(C)CC(C)(CC(C)(C3)C1)C2	27	-29	2	-1	-15	-16%	-3%
COc1cccc(Cn2c(CNC(=O)Cc3cccc(C)c3)nc3cccnc32)c1	-3	.	.	.	-6	.	.
O=C(COc1ccc2oc(-c3ccccc3)cc(=O)c2c1)Nc1ccccc1	21	-4	-13	0	-16	13%	1%
COc1ccc(Cc2nnc(Nc3ccc(Cl)cc3)[nH]c2=O)cc1	-1	0	-4	4	-1	.	.
Cc1ccc2occ(CC(=O)N(Cc3ccccc3Cl)C3CCS(=O)(=O)C3)c2c1 (stereo unspecified)	2	.	.	.	-4	.	.
COc1cccc(-n2cc(C(=O)Nc3ccccc3C(N)=O)c3ccccc3c2=O)c1	0	.	.	.	7	.	.
c1ccc2sc(SCSc3nc4ccccc4s3)nc2c1	32*	0	12	-4	-25	-7%	?
CCOC(=O)Nc1ccc(S(=O)(=O)Nc2nccc(C)n2)cc1	50*	-9	-11	1	-27	-7%	-1%
CC(OC(=O)c1ccc(-n2cnnn2)cc1)C(=O)Nc1ccc(F)c(F)c1F (stereo unspecified)	0	5	18	-2	6	-5%	-3%
CN(Cc1ccc2c(c1)OCCO2)C(=O)CN1C(=O)NC2(CCCCC2)C1=O	0	-9	-7	-6	4	.	.
COc1cc(OC)cc(C(=O)N2CCN(c3ccccn3)CC2)c1	-1	1	-4	5	3	.	.
CCOC(=O)NC(=O)CSc1nc(-c2ccc(C)c(C)c2)cn1-c1ccccc1	-1	15	8	-1	9	8%	6%
COc1cc(C(=O)N(Cc2ccc(F)cc2)Cc2ccco2)cc(OC)c1OC	-1	.	.	.	7	.	.
O=C(c1ccco1)N1CCCC(N2CCN(c3ccccc3F)CC2)C1 (stereo unspecified)	8	-41	-18	-2	-11	.	.
Cc1ccc(/C=C2/NC(=O)N(Cc3ccccc3F)C2=O)s1	7	-4	21	-1	-4	-4%	0%
CCOc1ccc(OCCNC2CCCC2)cc1	0	-5	16	-4	-3	.	.
COc1ccc(/C=C/C(=O)N2CCN(c3ccccn3)CC2)cc1OC	16	-2	-11	3	3	13%	7%
COc1ccc(C)cc1NC(=O)N1CCN(S(=O)(=O)c2ccc3c(ccn3C)c2)CC1	.	.	.	.	7	.	.

Compound activity from PubChem.
